This passage reports INHIBITION results from ChEMBL document CHEMBL4513216, “Probing the Open Global Health Chemical Diversity Library for Multistage-Active Starting Points for Next-Generation Antimalarials” (ACS Infect Dis, 2020).

Each structure is given as a SMILES string. Screen size: about 69,000 compounds; about 8,600 (12%) showed an effect of 50% or more. The entries come from a sample that favours strong results as a whole.

This test has as its system Plasmodium berghei. The test can be described thus: Screen against P. berghei liver stage (PbLuc), transformed with Luciferase, at 10uM. The class given is functional, HepG2. To be noted: tested at 10 uM.
As for `NCCc1cccc(CN2CCN(c3ccccc3)C(=O)C2)c1`, the INHIBITION came to 26.8%.
Under `Cc1cnn(C2CN(CC(=O)NCCc3ccccc3)C2)c1` stands 27.4%; under `Cn1cc(CN2CCCC3(CCCCN3S(C)(=O)=O)C2)cn1` (configuration not stated), 18.3%; under `O=C(COC1CCCCC1)NS(=O)(=O)c1ccc2c(c1)OCCCO2`, 10%.
Under `Cc1noc(O)c1Cc1ccc2ccccc2c1` stands -26.2%; under `Cc1cc(C(=O)N2CCC3(CC2)C(=O)N(C)CCN3CC(C)C)c(C)o1`, 49.4%; under `O=C(c1ccc[nH]1)N1Cc2nccn2CC(Cn2ncccc2=O)C1` (configuration not stated), -87.3%.
Under `CN(C)CC1CN(Cc2coc(-c3ccccc3Cl)n2)CCO1` (configuration not stated) stands 25.3%.
Take `COc1cc(C)c(CN2CCC3(CC2)[C@H](O)C[C@@H]3OCCN)cc1C`: the INHIBITION stood at 23.3%.
Under `Cc1cc(NC(=O)NCC2COc3ccccc3C2)no1` (configuration not stated) stands 40%; under `Fc1cccc(Oc2nccnc2C2CCN(C3CCOCC3)CC2)c1`, 52.7%.
Then `CN(C)C(=O)N1C[C@H]2CC[C@@H](C1)N(C(=O)CCCn1cncn1)C2`, with 6.8%; and `CCOc1cc(C=Cc2ncc(C(=O)NC)s2)ccc1OC`, with 72.2%.
As for `c1cnc(N2CCC3(COCc4cnc(N5CCOCC5)nc43)C2)nc1` (configuration not stated), the INHIBITION is given as 68.3%.
Under `Cc1cccc(C)c1NC(=O)NCC1CCCN(C2CCOCC2)C1` (configuration not stated) stands -15%; under `CCc1nc2ccccc2c(=O)n1CC1(O)CCN(C(=O)COC)CC1`, 7.52%; under `NC(=O)c1cnn2c1NCC(CNCCc1cccs1)C2` (configuration not stated), 21.75%.
Then `CC1CN(C(=O)c2cccc(OCc3cscn3)c2)CCO1` (configuration not stated), with 39.75%; and `CCc1ccc(C2NCCc3cc4c(cc32)OCCO4)cc1` (configuration not stated), with 51.5%; and `CCn1cc(C(=O)Nc2cc(C)ccc2C)cn1`, with 3.04%.
Then `O=S(=O)(Nc1cnc(N2CCCC2)nc1)c1ccc(OC(F)(F)F)cc1`, with 40.1%; and `CCN1CCN(Cc2coc(-c3cccc(F)c3)n2)CC1`, with 65.2%.
Turning to `CSc1ccc(C(C(=O)O)N2CCCC2)cc1` (configuration not stated), the INHIBITION turned out to be 34.9%.
Then `CN(C)CCNC(=O)c1nc2c(o1)CN(C(=O)c1cccnc1)C2`, with -75.3%.
With `Nc1nc2c(c(NCc3nccs3)n1)CCN(CC1CCCC1)CC2`, the INHIBITION worked out at 76.6%.
Then `CC(O)CN1CCN(C(=O)c2ccc(N3CCCC3)nn2)CC1` (configuration not stated), with -43.5%; and `NCC1CCC(C(NC(=O)CC2CCCCC2)c2ccccn2)CC1` (configuration not stated), with 38.2%; and `Cn1ncc2ccc(C3CCCN(Cc4cccs4)C3)nc21` (configuration not stated), with 20.74%.
As for `CC(=O)Nc1c(C)noc1C=Cc1ccc(C)c(S(=O)(=O)NC2CC2)c1`, the INHIBITION is 11.6%.
Then `OCCNc1cc(N2CCN(Cc3ccccc3)C(CCO)C2)ncn1` (configuration not stated), with -11.8%; and `CC1c2ncc(Cn3cccn3)n2CCN1S(C)(=O)=O` (configuration not stated), with 43%.
Then `Cc1cc(N2CCCC2)c(C#N)c(C)n1`, with 4.62%; and `CCOCCCNC(=O)CN(c1cc(C)cc(C)c1)S(C)(=O)=O`, with 34.2%; and `c1cnc(-c2noc(C3CN(Cc4ccsc4)C3)n2)cn1`, with 28.3%.
Under `CN(C)c1nc2c(c(N3CCC4(CCCNC4=O)C3)n1)CCCC2` (configuration not stated) stands 42.2%; under `Cc1nn(C)cc1-c1cc(C(=O)N2CCc3ncc(Cl)cc3C2)no1`, 38.65%; under `CCn1cnnc1C1CCN(C(=O)c2cc3c(s2)CCC3)CC1`, 61.3%.
On to `CCN(Cc1nc2c(cnn2C)c(=O)[nH]1)c1ccccc1`, for which the INHIBITION worked out at 46.2%.
With `CCn1cc2c(n1)CN(Cc1ccc(C)o1)CC2COCC1CC1` (configuration not stated), the INHIBITION is 63.7%.
Under `CN1CCC(N(CCc2ccccc2)C(=O)c2ccc(C#N)nc2)CC1` stands 12.5%; under `CC(C)CC(=O)N1CC(=O)N(CCc2ccccc2)CC(O)C1` (configuration not stated), 0.284%.
On to `Fc1cccc(-n2ccc(CN3CCCC3Cn3cncn3)n2)c1` (configuration not stated), for which the INHIBITION came to -19.4%.
Under `Cn1nccc1-c1nnn2c1COCC(CNCC1CC1)C2` (configuration not stated) stands 45.7%.
Then `O=C(Cn1cccn1)N1CCC(c2nnc(-c3ccsc3)o2)CC1`, with 23.55%.
Then `CC(NC(=O)CSCC#N)c1ccccc1` (configuration not stated), with 55.5%; and `Cc1cnn(CC2CCCCN2C(=O)c2ccc3nncn3c2)c1` (configuration not stated), with 35.9%; and `O=C(O)c1ccnc(SCC(=O)c2ccccc2)c1`, with 9.55%.
On to `O=c1[nH]c2cn(-c3cccc(Cl)c3)c(=O)n2n1Cc1cccc(F)c1`, for which the INHIBITION is given as 34%.
Under `Cc1ccnc(C2(C)CCCN2S(=O)(=O)c2cccnc2)n1` (configuration not stated) stands 21.2%; under `CCSCCN1CCCN(S(C)(=O)=O)CC1`, 37.7%.
Then `O=S1(=O)NC(=CSCc2ccccc2)Nc2ccccc21`, with 38%; and `CC[C@@H](C)[C@H](NC(=O)Cn1ccc2c(Cl)cccc21)C(=O)O`, with -19.7%; and `O=C(Nc1ccccn1)C1CC(=O)N(Cc2ccccn2)C1` (configuration not stated), with -87.6%.
Then `Cc1nc(C)n(C2CCCN(C(=O)c3c(C)nn4cccnc34)C2)n1` (configuration not stated), with 26.4%; and `O=C(c1csc(I)c1)N1CCc2c(ncn2C2CC2)C1`, with 76%.
As to `O=C(Nc1ccc(N2CCCC2)nc1)N1CCc2sccc2C1`, the INHIBITION was -11.5%.
Under `Cc1cccnc1CNCC1(O)CCCN(CC2CCCCC2)C1=O` (configuration not stated) stands 15.1%.
Under `Cn1nc2c(cc1=O)CN(Cc1coc(-c3ccc(F)cc3)n1)CC2` stands -0.113%; under `CCc1cc(O)n2nc(C3CCN(C(=O)c4ccncc4)CC3)cc2n1`, 32.85%; under `Cc1nn(C)c2nc(N3CCCCC3c3cccnc3)sc12` (configuration not stated), 33.1%.
Regarding `COc1ccc(C(=O)N2C[C@@H](O)[C@H](NCCc3ncccc3C)C2)cc1`, the INHIBITION was -15.3%.
Under `O=C1CC2(CCCC2)CC(=O)N1Cc1ncccn1` stands 29.4%; under `Cn1ccnc1CN1CCCC2(CCN(CC3CCCO3)CC2)C1` (configuration not stated), 38.1%.
Under `CC(c1ccco1)N(C(=O)c1cc2c([nH]c1=O)CCCC2=O)C1CC1` (configuration not stated) stands -65.3%; under `COCCN1CCN(Cc2cnc(C(C)C)nc2)CC1`, 53.2%.
On to `CN(C)CCN1C[C@@H]2CN(C(=O)c3ccsc3)C[C@@H]2C1=O`, for which the INHIBITION was 3.47%.
Then `Cc1nccn1CCC1CCCCN1Cc1ccc(N(C)C)nc1` (configuration not stated), with -38.9%.
Then `CS(=O)(=O)c1nccn1Cc1ccc(C(N)=O)cc1`, with 19.2%.
Then `CC(c1ccccc1F)N(C(=O)CSCC(N)=O)C1CC1` (configuration not stated), with 35.9%; and `O=C(N[C@@H]1CCC[C@@H](N2CCCC2)[C@@H]1O)c1cc2ccccc2[nH]1`, with 48.4%; and `Cc1cc(C2CCCN(C(=O)c3c(C)noc3C)C2)n[nH]1` (configuration not stated), with -2.37%.
As to `CN1CCN(C(=O)c2cc3c(s2)CCN3C(=O)C2CC2)CC1`, the INHIBITION was found to be -29.8%.
Then `O=C(C1CCCC1)N1CCC(c2ccnc(Nc3cnccn3)n2)C1` (configuration not stated), with 22%; and `COc1cccc(C(=O)N2CCN(CC(O)c3ccccc3)CC2)c1` (configuration not stated), with 32.2%.
Then `O=c1cc(Cn2ccnc2)nc2n1CCCN(Cc1ccncc1)C2`, with -32%; and `CCN1CCN(Cc2c(-c3ccco3)[nH]c3ncccc23)CC1`, with 29.3%.
Under `Cn1cc(-c2c(C#N)c(N)nc3c2CCc2[nH]ccc2-3)cc1C#N` stands 50%; under `Cc1nn(C)c2nc(N3CCC(C(O)Cc4ccccc4)CC3)sc12` (configuration not stated), 75.1%.
With `CC(C)(C)n1cc(C(=O)N2CCN(Cc3cccnc3)CC2)cn1`, the INHIBITION was -39.67%.
With `Cc1nc(N2CCCC2)nc2c1CCN(C(=O)C1CCCCC1)CC2`, the INHIBITION was -42.8%.
Under `CSc1cccc(CN(C)C(=O)CN2CCN(c3ncccn3)CC2)c1` stands 10.6%; under `O=C([C@@H]1CCO[C@@H]2CCN(CC3CC3)C[C@H]21)N1CCCC1`, 57.5%; under `CC(C)C1CCN(C(=O)NCC(=O)N(C)CC(F)(F)F)CC1`, 34.2%.
Then `CC(C)CN1C[C@@H]2CN(C(=O)[C@H]3CCCO3)C[C@@H]2C1=O`, with 17.4%; and `CCc1nc(N2CCCC(O)(CO)CC2)ncc1C` (configuration not stated), with -119%.
Under `CCN1C(=O)CCCC12CCCN(C(=O)c1ccoc1C)C2` (configuration not stated) stands 32.1%.
As to `COC(=O)N1CC2=CC(C)(C)COc3ccc(OC)c(c32)C1`, the INHIBITION came to 63.1%.
Under `CN1CCC2(CCCN(c3nccc(C(F)(F)F)n3)C2)CC1` stands -2.35%; under `CN(C)c1cncc(C2CCN(CC(N)=O)CC2)n1`, 31.6%; under `Cc1cnc(NC(C)Cc2cccnc2)nc1N(C)C` (configuration not stated), 55%.
Under `Cn1cc(-c2nnn3c2COC(CNC(=O)c2cccs2)C3)cn1` (configuration not stated) stands 8.64%; under `COc1ccccc1C(=O)NCCCN1CCCC1C(=O)N(C)C` (configuration not stated), -1.85%; under `COc1ccc(C2Nc3ccccc3N=C3CNC(=O)C32)cc1OC` (configuration not stated), 10.4%.
Under `CC[C@@H]1N(CC2CCOCC2)CCC[C@]12CCC(=O)N2` stands 49.7%.
As for `CC(NC(=O)NCCCc1n[nH]c(N)c1C#N)c1cccs1` (configuration not stated), the INHIBITION is 58.2%.
As for `CSCC(C)(O)CNc1cccc(F)c1C#N` (configuration not stated), the INHIBITION is on record as 56.5%.
Under `Cc1ccc(F)cc1C(=O)N1CCOCC12CCCC2` stands 69.1%.
Then `Cn1ccnc1CN1CCOC(Cc2ccccc2)C1` (configuration not stated), with 0.696%.
Then `Cc1nc(N2CCOCC2)nc2c1CCN(C(=O)N1CCCC1)CC2`, with 39.5%; and `CCc1nccn1CC(=O)N1C[C@@H]2CC[C@H]1CN(C(=O)N(C)C)C2`, with -19.7%.
As for `CCc1ncc2c(n1)CN(Cc1nc(-c3cccs3)no1)CC2`, the INHIBITION came out at 28.8%.
Then `CN(C)CC(=O)N1CCc2ncnc(-c3ccoc3)c2CC1`, with 23.1%; and `c1ccc(CN2CCc3ncnc(-c4ccsc4)c3CC2)nc1`, with 19.9%; and `c1ccc(-c2nc(CN3CCOC(Cn4cccn4)C3)cs2)cc1` (configuration not stated), with -6.04%.
Under `CCn1cnnc1CNC(=O)N1CCN(CCc2ccccc2)CC1` stands 23.4%.
For `c1cnn(CC2CCCCN2c2ncnc3ccsc23)c1` (configuration not stated), the INHIBITION is given as 14.75%.
On to `COCCN1CCC2(COCc3c(C)nc(N4CCOCC4)nc32)C1` (configuration not stated), for which the INHIBITION was determined as -24.8%.
